Assay [1] has as its target NAD(+) hydrolase SARM1 (Homo sapiens) (UniProt Q6SZW1). The assay can be described thus: blocking NAD cleavage by SARM1 SAM-TIR – cell lysate, NAD-Glo luminescence (AID 1508614;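 active = compound whose remaining NAD level is above about 45 nM, limit read from the data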;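 note: higher remaining NAD means stronger inhibition of SARM1 NADase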). The conditions noted are these: SAM-TIR HEK293T lysate NADase, at 1 µM, stronger effect = higher value.
Assay [2] is described as follows: viability loss in pontine glioma line – cell-based, SU-DIPG-XIII, MIPE4.0, CellTiter-Glo, qHTS, dose response (AID 1347061; cut-off not given, nearly all actives have AC50 up to about 37 µM;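 note: cells exposed to compound for 48 hours before readout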). The conditions noted are these: CellTiter-Glo ATP luminescence.
A short description of assay [3]: viability loss in pontine glioma line – cell-based, SU-DIPG-XIII, MIPE5.0, CellTiter-Glo, qHTS, dose response (AID 1347064; cut-off not given, nearly all actives have AC50 up to about 23 µM;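 for AC50: cells exposed to compound for 48 hours before the viability read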). The conditions noted are these: CellTiter-Glo ATP luminescence.
A short description of assay [4]: compounds altering circadian rhythm period length – cell-based, LOPAC library, luminescence reporter (AID 2774; call rule not given here;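 note: values are relative to mean of DMSO wells on each plate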). To be noted: circadian reporter cells, at 7 µM, actives lie on both sides.
In assay [5] the test system is Hepatitis C virus NS3 helicase. The assay can be described thus: blockers of NS3h binding to ssDNA – biochemical, fluorescence polarization, LOPAC1280 library, primary screen (AID 687035; in the data active = inhibition above about 37%). The conditions noted are these: Purified HCV NS3 helicase, Cy5-dT15 ssDNA binding fluorescence polarization; stronger effect = higher value; concentration not given here.
Assay [6] can be described thus: compounds altering Cy5-DNA-NS3h complex signal – biochemical, LOPAC1280, artefact control for HCV NS3 helicase inhibitor project (AID 687037; call rule not given here). The conditions noted are these: Cy5-DNA-NS3h complex fluorescence interference counterscreen.
Assay [7] in a line: growth inhibition, single agent or in combination, cell-based, chromothripsis tumors, cisplatin or BGB combos (AID 1671449).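 Note: cells exposed for 96 hours; 0% = vehicle DMSO and 100% = killing by high DMSO.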 The conditions noted are these: LFS_MB_P medulloblastoma cells.
Assay [8] is described as follows: growth inhibition, single agent and combos, cell-based, chromothripsis tumors, cisplatin or BGB combos (AID 1671450).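 Note: cells exposed to compound for four days; 0% = vehicle DMSO and 100% = cell killing by high DMSO.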 To be noted: HDN33 neuroblastoma cells, stronger effect = higher value.
A short description of assay [9]: growth inhibition, single agents and combos, ICB984, cell-based, cisplatin or BGB combos, synergistic combos for chromothripsis tumors (AID 1671451; call rule not given here;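 note: cells exposed for 96 hours before readout; 0% = vehicle DMSO and 100% = killing by high DMSO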). The conditions noted are these: ICB984 medulloblastoma cells, drug combinations, stronger effect = higher value.
Assay [10] is described as follows: growth inhibition, single agents and combos, LFS_MB_1R, cell-based, cisplatin or BGB combos, synergistic combos for chromothripsis tumors (AID 1671452).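 Note: cells exposed for 96 hours before readout.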 The conditions noted are these: LFS_MB_1R medulloblastoma cells, stronger effect = higher value.
The nature of assay [11]: growth inhibition, single agents and combos, HTB85, cell-based, BGB or cisplatin IC20 combos, synergistic combos for chromothripsis tumors (AID 1671453).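 Note: cells exposed for 96 hours before readout; 0% = vehicle DMSO and 100% = high DMSO killing control.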 To be noted: HTB85 osteosarcoma cells, drug combinations, stronger effect = higher value.
The nature of assay [12]: growth inhibition, single agents and combos, CRL2098, cell-based, BGB or cisplatin IC20 combos, synergistic combos for chromothripsis tumors (AID 1671454).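 Note: cells exposed for 96 h before readout; 0% = vehicle DMSO and 100% = killing by high DMSO.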 The conditions noted are these: CRL2098 osteosarcoma cells, drug combinations, stronger effect = higher value.
Assay [13] in a line: growth inhibition, single agents and combos, HD-MB03, cell-based, BGB or cisplatin IC20 combos, synergistic combos for chromothripsis tumors (AID 1671455; in the data active = inhibition above about 83%;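 note: 0% = vehicle DMSO and 100% = high DMSO as cytotoxic control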). The conditions noted are these: HD-MB03 medulloblastoma cells, stronger effect = higher value.
Assay [14] can be described thus: growth inhibition, single agents and combos, UWB1.289, cell-based, BGB or cisplatin combos, synergistic combos for chromothripsis tumors (AID 1671456).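 Note: cells exposed to compound for four days; 0% = vehicle DMSO and 100% = killing by high DMSO.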 The conditions noted are these: UWB1.289 ovarian carcinoma cells, stronger effect = higher value.
Assay [15] is described as follows: growth inhibition, MDA-MB-436, cell-based, BGB or cisplatin combos, synergistic combos for chromothripsis tumors (AID 1671458; call rule not given here;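 note: cells exposed for 96 hours; 0% = vehicle DMSO and 100% = killing by high DMSO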). To be noted: MDA-MB-436 breast carcinoma growth inhibition, drug combinations, stronger effect = higher value.
The nature of assay [16]: BT084 cell growth, single and combined drugs, ICGC_MB145, cisplatin and BGB IC40 combos (AID 1671461).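 Note: cells exposed to drugs for 96 hours; 0% = vehicle DMSO and 100% = high DMSO full killing control.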 To be noted: BT084 medulloblastoma cells, drug combinations, stronger effect = higher value.
Assay [17] is described as follows: RCMB18 cell growth, single agent and combined, cisplatin and BGB IC40 combos (AID 1671462).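 Note: cells exposed to compound for four days.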 To be noted: RCMB18 medulloblastoma cells, stronger effect = higher value.
The nature of assay [18]: CRL1545 cell growth, single agent and combined, cisplatin and BGB IC20 combos (AID 1671464).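 Note: cells exposed to compound for 96 hours before readout; 0% = vehicle DMSO and 100% = high DMSO killing control.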 The conditions noted are these: CRL1545 osteosarcoma cells, stronger effect = higher value.
Setting [19] is: measured here: combination with BGB IC40, at 0.05 µM.
Setting [20] is: measured here: with BGB IC20 combination, at 0.5 µM.
[21] abbreviates: measured here: with cisplatin IC20 combination, at 0.5 µM.
Where [22] appears, read: measured here: combination with cisplatin, at 0.5 µM.

Records with an inconclusive call do not appear. Active and inactive are the calls of the source. Cut-off read from the data, not from the text of the source, unless noted: active = inhibition above about 80%; inactive = the rest.

Chain of NAD(+) hydrolase SARM1 (Homo sapiens) (Q6SZW1 whole entry, looked up): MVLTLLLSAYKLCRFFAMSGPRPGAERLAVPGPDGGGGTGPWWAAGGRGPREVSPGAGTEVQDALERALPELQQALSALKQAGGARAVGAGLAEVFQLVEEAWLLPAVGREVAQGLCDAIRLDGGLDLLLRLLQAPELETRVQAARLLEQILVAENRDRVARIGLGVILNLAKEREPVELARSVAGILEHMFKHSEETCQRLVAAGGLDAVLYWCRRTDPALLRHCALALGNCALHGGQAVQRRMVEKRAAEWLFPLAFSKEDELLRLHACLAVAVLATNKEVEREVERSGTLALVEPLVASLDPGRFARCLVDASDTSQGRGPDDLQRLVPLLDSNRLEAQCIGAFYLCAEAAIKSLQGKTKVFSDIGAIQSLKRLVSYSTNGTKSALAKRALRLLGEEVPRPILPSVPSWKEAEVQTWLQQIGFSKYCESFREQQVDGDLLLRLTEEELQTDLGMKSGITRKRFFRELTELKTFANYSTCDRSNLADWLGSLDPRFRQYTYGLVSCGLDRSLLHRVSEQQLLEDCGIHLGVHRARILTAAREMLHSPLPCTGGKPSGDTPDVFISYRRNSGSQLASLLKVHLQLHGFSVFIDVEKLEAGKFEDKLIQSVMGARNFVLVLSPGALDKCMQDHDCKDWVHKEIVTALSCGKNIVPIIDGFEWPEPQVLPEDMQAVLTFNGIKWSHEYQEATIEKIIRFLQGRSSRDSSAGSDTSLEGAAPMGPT

Turning to `O=C(OC1C[C@H]2CC[C@@H](C1)[N+]21CCCC1)C(O)(c1ccccc1)c1ccccc1` (stereo partly specified), in assay [1], the remaining NAD was 10 nM (inactive).

Regarding `COC(=O)N[C@H](C(=O)N[C@@H](Cc1ccccc1)[C@@H](O)CN(Cc1ccc(-c2ccccn2)cc1)NC(=O)[C@@H](NC(=O)OC)C(C)(C)C)C(C)(C)C`, the molecule was called inactive in assay [2].

Regarding `Clc1cccc(C(c2ccc3nc[nH]c3c2)n2ccnc2)c1` (stereo unspecified), the call in assay [3] was inactive.

In the case of `CCC(C)(C)c1ccc(CC(C)CN2C[C@@H](C)O[C@@H](C)C2)cc1` (stereo partly specified), the remaining NAD in [1] was 10 nM (inactive).

For the molecule `O=C(O)c1c(Cl)c(Cl)c(Cl)c(Cl)c1-c1c2cc(I)c(=O)c(I)c-2oc2c(I)c(O)c(I)cc12`, the AC50 in assay [2] is 16.6 µM (active); in assay [3], 6.61 µM (active).

Regarding `Cc1c(C)c2c(c(C)c1O)CCC(C)(COc1ccc(CC3SC(=O)NC3=O)cc1)O2` (stereo unspecified), the molecule was called inactive in assay [3].

As to `CC1=C(C)C(=O)C(CCCCC#CCCCC#CCO)=C(C)C1=O`, the period change in assay [4] was -0.105 h (inactive). Also, in assay [5], the inhibition was -2% (inactive). The fluorescence ratio (interference) in [6] was 1 (inactive).

As to `O[C@@H](CNC[C@H](O)[C@H]1CCc2cc(F)ccc2O1)[C@@H]1CCc2cc(F)ccc2O1`, the outcome in assay [2] was inactive.

Take `CN(c1nccc(=O)[nH]1)C1CCN(c2nc3ccccc3n2Cc2ccc(F)cc2)CC1`: the molecule was called inactive in [2].

On to `Cc1c(C(=O)NN2CCCCC2)nn(-c2ccc(Cl)cc2Cl)c1-c1ccc(Cl)cc1`, for which the AC50 in [2] was 20.9 µM (active).

`O=C(O)c1cccc(-c2noc(-c3ccccc3F)n2)c1`: the molecule was classed as inactive in [2].

For the molecule `O=c1[nH]c(=O)n([C@H]2C[C@H](O)[C@@H](CO)O2)cc1C(F)(F)F`, the molecule was classed as inactive in assay [2] and in [3]. Also, the remaining NAD in assay [1] was 10 nM (inactive). Also, the inhibition is 36.4% (inactive) in assay [7] (at 0.5 µM, stronger effect = higher value); -2.27% in assay [7] (measured here: combination with BGB IC20, at 0.005 µM); -21% in assay [7] (measured here: combination with BGB IC40, at 0.005 µM); -26.7% in [7] (setting [19]); 71.9% in assay [7] (measured here: combination with cisplatin, at 0.5 µM, stronger effect = higher value); -10% in assay [7] (measured here: combination with cisplatin, at 5 µM, stronger effect = higher value). Moreover, the inhibition in [8] (BGB combo, at 5 µM) is 76.1%; in assay [8] (at 0.5 µM) it was -26.4% (inactive); in [8] (cisplatin combo, at 5 µM), 74.4%; in assay [8] (setting [20]), -34.8%; in [8] (setting [21]) it was -33.1%; in assay [8] (single agent, at 5 µM), 78.3%. Further, the inhibition is -20% in [9] (BGB IC20 combo, at 0.005 µM); -34.3% in [9] (BGB IC40 combo, at 0.005 µM); -24% in assay [9] (BGB IC40 combo, at 0.05 µM); -27.9% (inactive) in [9] (at 0.5 µM); -27.5% in [9] (cisplatin combo, at 0.05 µM); -36.1% in assay [9] (cisplatin combo, at 0.5 µM). In addition, the inhibition was -29.6% in assay [9] (cisplatin combo, at 5 µM); -19.3% in [9] (measured here: 5 uM single agent, at 5 µM); -42% (inactive) in assay [10] (at 0.5 µM); -48.3% in assay [10] (setting [19]); -37.1% in [10] (setting [22]); -50.8% in assay [10] (measured here: combination with cisplatin, at 5 µM). Also, the inhibition in assay [11] (at 0.5 µM) was -26.4% (inactive); in assay [11] (measured here: with BGB IC20, at 0.5 µM), -56.9%; in assay [11] (measured here: with BGB IC20, at 5 µM), -39.6%; in assay [11] (measured here: with cisplatin IC20, at 0.5 µM), -12.8%; in [11] (measured here: with cisplatin IC20, at 5 µM), 1.86%; in [11] (single agent, at 5 µM) it was 7.02%. For the same molecule, the inhibition in assay [12] (at 0.5 µM) is -101% (inactive); in [12] (measured here: combination with BGB at IC20, at 0.5 µM), -90.6%; in [12] (measured here: combination with cisplatin at IC20, at 0.5 µM) it was -100%; in assay [13] (at 0.5 µM), 46.7% (inactive); in [13] (measured here: combo with BGB at IC20, at 0.5 µM) it was 44.2%; in assay [13] (measured here: combo with cisplatin at IC20, at 0.5 µM), 72.4%. Further, the inhibition in assay [14] (at 0.5 µM) is -11.1% (inactive); in assay [14] (measured here: inhibition with BGB combination, at 0.05 µM), -14.4%; in assay [14] (measured here: inhibition with cisplatin combination, at 0.05 µM) it was -6.35%; in assay [15] (at 0.5 µM), -22.5% (inactive); in assay [15] (measured here: BGB combination, at 0.5 µM), -18.8%; in assay [15] (measured here: BGB combination, at 5 µM) it was 1.19%. The inhibition in assay [15] (measured here: cisplatin combination, at 0.5 µM) is -44.6%; in [15] (measured here: cisplatin combination, at 5 µM), 12.8%; in assay [16] (at 0.5 µM), -27.4% (inactive); in [16] (cisplatin combination, at 0.5 µM), -13.4%; in assay [16] (cisplatin combination, at 5 µM) it was -12.4%; in [16] (measured here: BGB IC40 combination 0.05 uM, at 0.05 µM) it was -6.58%. The inhibition in assay [16] (single agent, at 5 µM) was -41.3%; in assay [17] (at 0.5 µM) it was -14.2% (inactive); in assay [17] (cisplatin combo, at 5 µM) it was -41.9%; in assay [17] (measured here: BGB IC40 combination, at 0.05 µM) it was -13.9%; in assay [17] (setting [22]), -28.5%; in assay [17] (single agent, at 5 µM), -39.2%. Further, the inhibition in assay [18] (at 0.5 µM) is -43.3% (inactive); in assay [18] (setting [20]), -61.7%; in [18] (setting [21]), -37.1%; in assay [18] (single agent, at 0.05 µM), -89%; in assay [18] (single agent, at 5 µM), 33.7%.

These data come from PubChem BioAssay.
